Consider 33 compounds from PubChem BioAssay (NCI).

Structures are written as SMILES. This is part of a sample that, as a whole, favours compounds with a hit. Of some 83,000 tested, about 20% had one in any assay.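 For each line, cells grew in 96-well plates with the test compound present at a single concentration for 48 hours.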 Calls of active or inactive are those of the source. The calls were made as follows: active = growth percent below 10; inactive = the rest.

The first experiment deals with IGROV1 ovarian. In words: NCI-60 one-dose screen, 48 h (100 = growth as untreated, 0 = no growth, -100 = all killed). As to conditions: 10 µM unless noted.
Take `NC(=Nc1ccccc1)SCCCCSC(N)=Nc1ccccc1`: the growth is 75.3% (inactive).
The same measure, in the same setting: to `CC/C(=C\c1ccc(N(C)C)cc1)c1ccncc1` belongs 49.7% (inactive).
As for `Clc1ccc(-n2cnc3c(Cl)ncnc32)cc1Cl`, the growth is 54.6% (inactive).
Still for that read-out and setting: in the case of `O=C(CSCC(=O)N/N=C/c1ccccc1O)N/N=C\c1ccccc1O` it was 18.9% (inactive).
Still for that read-out and setting: in the case of `CCOC(=O)C1=NN(c2ccc(Cl)cc2)C2C3N(c4ccc(Cl)cc4)N=C(C(=O)OCC)N3c3ccccc3N12` (configuration not stated) it was 76.7% (inactive).
The same measure, in the same setting: in the case of `CC(=O)Oc1ccc(C23c4ccccc4C2(OC(C)=O)c2cc(OC(C)=O)ccc23)cc1` (configuration not stated) it was 91.9% (inactive).
As for `O=C(/C=C/c1ccccc1)CC(c1ccccc1)N1CCOCC1` (configuration not stated), the growth is 91.8% (inactive).
Same read-out and setting: in the case of `Cc1ccccc1NC(=O)c1cc2ccccc2cc1O` it was 30.2% (inactive); in that of `c1ccc(-n2nnnc2-c2cccc3ccccc23)cc1`, 31.4% (inactive).
On the same count and under the same terms, in the case of `Nc1ccccc1-c1ccc([N+](=O)[O-])cc1` it was 56.2% (inactive); in that of `CC(=O)n1c2ccccc2c2ccccc21`, 101% (inactive).
Still for that read-out and setting: to `COc1c(O)cc2oc3cc(O)c(CC=C(C)C)c(O)c3c(=O)c2c1C/C=C(\C)CCC=C(C)C` belongs 81.4% (inactive).
`CCOC(=O)c1ccccc1OC(=O)NNc1ccccc1`: the growth is 60.4% (inactive).
Same read-out and setting: to `COc1cccc(CCC2C(=O)CCCC2=O)c1` belongs 111% (inactive).
Still for that read-out and setting: in the case of `CC12CCC3C(CCC4CC(=O)/C(=C\O)CC43C)C1CCC(=O)O2` (configuration not stated) it was 95.1% (inactive); in that of `CC(C)C/C(=N\NC(=O)c1ccncc1)c1cc(Cl)ccc1O`, 9.3% (active).
Still for that read-out and setting: in the case of `OC(Cc1cccnc1)c1ccccc1` (configuration not stated) it was 114% (inactive); in that of `Cn1cnc([N+](=O)[O-])c1S(=O)(=O)Oc1ccc(Cl)cc1`, 69.8% (inactive); in that of `O=C(N1CCC(CN=c2cc3n(-c4ccc(Cl)cc4)c4ccccc4nc-3cc2Nc2ccc(Cl)cc2)CC1)N1CC1`, -92.3% (active).
For `CN1COc2ccc3ccccc3c2C1`, the growth is 86.3% (inactive).

In another experiment the test system is OVCAR-3 ovarian. Described as above. The following applies: 10 µM unless noted.
Regarding `COc1ccc2c(c1)C(=O)/C(=C/c1cccc(OCC(=O)c3ccccc3)c1)CC2`, the growth is 89.2% (inactive).
The same measure, in the same setting: to `NC(=Nc1ccccc1)SCCCCSC(N)=Nc1ccccc1` belongs 72% (inactive); to `CC/C(=C\c1ccc(N(C)C)cc1)c1ccncc1`, 42.3% (inactive).
Still for that read-out and setting: in the case of `CCOC(=O)c1cc(-c2cccnc2)nc2c(Cl)cc(Cl)cc12` it was 80% (inactive); in that of `Clc1ccc(-n2cnc3c(Cl)ncnc32)cc1Cl`, 98.9% (inactive).
The same measure, in the same setting: in the case of `O=C(CSCC(=O)N/N=C/c1ccccc1O)N/N=C\c1ccccc1O` it was 34.5% (inactive); in that of `COc1ccc(C(=O)COc2cccc(/C=C3\Oc4ccc5ccccc5c4C3=O)c2)cc1`, 72.4% (inactive); in that of `CC(=O)NC1(C(=O)O)CCCC1`, 112% (inactive).
In the case of `CC(=O)Oc1ccc(C23c4ccccc4C2(OC(C)=O)c2cc(OC(C)=O)ccc23)cc1` (configuration not stated), the growth was 78.2% (inactive).
Still for that read-out and setting: in the case of `COc1ccc(/C=C2\NC(=S)NC2=O)cc1` it was 107% (inactive).
Still for that read-out and setting: in the case of `O=C(/C=C/c1ccccc1)CC(c1ccccc1)N1CCOCC1` (configuration not stated) it was 78.9% (inactive); in that of `CCn1c2ccccc2c2ccc(C(C)=O)cc21`, 112% (inactive).
The same measure, in the same setting: in the case of `Cc1ccc(C=C2C(Cl)=C(Cl)C(Cl)=C2Cl)cc1` it was -85.1% (active); in that of `Cc1ccccc1NC(=O)c1cc2ccccc2cc1O`, -10.2% (active).
As for `c1ccc(-n2nnnc2-c2cccc3ccccc23)cc1`, the growth is -26.8% (active).
Same read-out and setting: to `Nc1ccccc1-c1ccc([N+](=O)[O-])cc1` belongs 71.7% (inactive); to `c1cnc2ccc3ncccc3c2c1`, 103% (inactive); to `CC(=O)n1c2ccccc2c2ccccc21`, 114% (inactive).
Same read-out and setting: to `COc1c(O)cc2oc3cc(O)c(CC=C(C)C)c(O)c3c(=O)c2c1C/C=C(\C)CCC=C(C)C` belongs 62% (inactive); to `CCOC(=O)c1ccccc1OC(=O)NNc1ccccc1`, 77.7% (inactive); to `O=C(/C=C/c1cc2ccccc2[nH]c1=O)c1ccc(O)cc1`, -18.8% (active).
In the case of `COc1cc(/C=C2\COc3ccc(O)cc3C2=O)cc(OC)c1`, the growth was 37.1% (inactive).
Same read-out and setting: in the case of `ClC1=C(Cl)C(Cl)=C(Cl)C1=C/C=C/c1ccccc1` it was -88.7% (active).
On the same count and under the same terms, to `COc1cccc(CCC2C(=O)CCCC2=O)c1` belongs 99.9% (inactive); to `CN(C)CCCN1c2nc3ccccc3cc2Sc2cc3ccccc3nc21`, -81.4% (active).
The same measure, in the same setting: to `Cc1c(C)c(N2C(=O)C=CC2=O)c(C)c(C)c1N1C(=O)C=CC1=O` belongs 45.1% (inactive).
With `CC12CCC3C(CCC4CC(=O)/C(=C\O)CC43C)C1CCC(=O)O2` (configuration not stated), the growth is 114% (inactive).
